# Screens from PubChem BioAssay.
# A selection: hits, their analogues and other compounds. The true share with any hit is near 1.6%.
# KCNQ2 inh: inhibitors of rat KCNQ2 potassium channel | O88943 | 1.1% of 310,000 active | CHO-K1 KCNQ2, FluxOR thallium flux, 20 min; active compounds read low | AID 2156 | B-score at 10 µM;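 active = fluorescence ratio B-score at most minus 3 library SDs, with starting brightness B-score within 2 library SDs, cut at about -5.5 in these data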
# KCNQ2 enhance: enhances the rat KCNQ2 potassium channel | O88943 | CHO-K1 KCNQ2, FluxOR thallium flux fluorescence; active compounds read high | B-score at 10 µM | 0.54% of 310,000 active | AID 2239;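 active = fluorescence ratio B-score at least 3 SD of library B-scores, with initial fluorescence B-score within 3 of them, cut at about 5.3 in these data; same plate scores as AID 2156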;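 also: B-score of peak minus minimum over baseline fluorescence ratio after K+ and Tl+ stimulus; positive B-score means potentiation of KCNQ2 with more thallium influx and brighter signal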
# Kir21 confirm: confirmation of mouse Kir2.1 potassium channel inhibitors; Tl flux remaining, % of negative control (active compounds read low), % at 10 µM; 41% of 2,300 active; Kir2.1-expressing cells, FluxOR thallium flux fluorescence; active compounds read low; shares compounds with KCNQ2 enhance;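 active = Primary-screen hit whose thallium flux fell at least 3 control SD below untreated wells in both duplicates, with normal baseline fluorescence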;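 also: 0% = blank wells without stimulus and 100% = stimulated no-compound controls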
# HEK293 Tl flux: alters thallium flux in parental HEK293 cells, Kir2.1 counter-screen. 19% of 2,300 active. AID 2105. FluxOR signal as % of negative control (100 = no effect), % at 10 µM. shares compounds with KCNQ2 enhance. FluxOR thallium flux fluorescence; 0% = unstimulated blank wells;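 active = dye signal at least 3 control SD above or below untreated wells in both duplicates, raw fluorescence within 3, either direction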;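 also: percent is based on the flux ratio of peak minus minimum fluorescence over baseline F0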
# CHO-K1 ctr: parental CHO-K1 activity in KCNQ2 potentiator counter-screen | shares compounds with KCNQ2 enhance | parental CHO-K1 cells, FluxOR thallium flux fluorescence; zero = vehicle mean+3SD, 100% = vehicle-minus-blank window | activity increase over 3SD of controls, % at 10 µM | 43% of 1,200 active;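 active = signal rise of at least 3 SD above the untreated control mean, in both duplicate wells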;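 also: counter screen of KCNQ2 potentiator hits so any rise reflects channel-independent effects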
# KCNQ1 pot spec: selectivity of KCNQ2 potentiators: effect on human KCNQ1 | CHO KCNQ1 stable, FluxOR thallium flux fluorescence; beyond 3SD, as % of vehicle-control signal | shares compounds with KCNQ2 enhance | activation over 3SD threshold, % at 10 µM | 28% of 1,200 active;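 active = fluorescence ratio rise of at least 3 SD of vehicle wells above their mean, in both replicate wells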;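 also: 0% = vehicle mean plus 3 SD and 100% = vehicle minus unstimulated blank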
# Target sequence (P51787 whole entry, looked up): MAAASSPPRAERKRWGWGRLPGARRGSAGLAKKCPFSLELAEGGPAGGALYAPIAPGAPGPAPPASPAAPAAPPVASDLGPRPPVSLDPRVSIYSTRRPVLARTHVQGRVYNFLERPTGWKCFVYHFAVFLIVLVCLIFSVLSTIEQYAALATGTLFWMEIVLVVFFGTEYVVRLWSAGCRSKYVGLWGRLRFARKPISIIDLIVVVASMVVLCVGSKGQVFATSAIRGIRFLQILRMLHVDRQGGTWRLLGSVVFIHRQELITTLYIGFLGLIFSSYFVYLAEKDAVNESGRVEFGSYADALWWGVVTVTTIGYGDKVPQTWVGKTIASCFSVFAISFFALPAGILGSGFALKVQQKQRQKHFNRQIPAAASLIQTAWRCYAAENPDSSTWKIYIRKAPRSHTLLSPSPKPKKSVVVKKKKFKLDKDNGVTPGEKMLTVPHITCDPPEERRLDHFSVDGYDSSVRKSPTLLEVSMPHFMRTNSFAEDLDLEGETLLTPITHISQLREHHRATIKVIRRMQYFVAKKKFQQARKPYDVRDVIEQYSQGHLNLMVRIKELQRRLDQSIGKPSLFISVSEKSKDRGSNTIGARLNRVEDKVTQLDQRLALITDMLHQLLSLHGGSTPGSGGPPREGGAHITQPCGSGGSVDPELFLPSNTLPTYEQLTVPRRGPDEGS
# KCNQ2 pot confirm: confirmation of rat KCNQ2 potassium channel potentiators; shares compounds with KCNQ2 enhance; CHO-KCNQ2 cells, FluxOR thallium flux fluorescence; potentiation, less the hit threshold, % at 10 µM; 68% of 1,200 active;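 active = fluorescence ratio rising 3 SD or more over the vehicle control mean in both replicates, plus primary screen hit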;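 also: peak minus minimum thallium fluorescence divided by baseline after K/Tl stimulus; 0% = vehicle mean plus 3 SD and 100% = vehicle minus unstimulated blank difference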
# Kir21 spec: tests whether KCNQ2 potentiators also affect mouse Kir2.1 | activity over 3SD threshold, % at 10 µM | shares compounds with KCNQ2 enhance | 2% of 1,200 active | AID 2345 | HEK293 Kir2.1, FluxOR thallium flux fluorescence;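 active = fluorescence ratio rise of at least 3 SD above the vehicle-control mean, seen in both replicates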;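 also: 0% = vehicle mean plus 3 SD and 100% = vehicle minus no-stimulus blank window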
# KCNQ2 W236L MoA: potentiates the retigabine-insensitive rat KCNQ2 W236L mutant channel | shares compounds with KCNQ2 enhance | CHO KCNQ2-W236L, automated patch clamp current | current increase over 3SD of negative controls (%), active compounds read high, % at 25 µM | 10% of 940 active | AID 2558;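 active = current increase at least 3 SD of the untreated controls above them in both duplicate recordings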
# * marks the source's active call; other numbers are inactive results; i = inactive; · = no result given.
SMILES,KCNQ2 inh,KCNQ2 enhance,Kir21 confirm,HEK293 Tl flux,others
COc1ccc(NC(=O)C(Cl)=C(Cl)Cl)cn1,i,·,·,·,
O=C(c1ccc2c(c1)OCO2)C1CCCN(Cc2ccc(OC(F)F)cc2)C1 (stereo not given),i,·,i,122.5%*,
Oc1ccccc1C1=Nc2ccccc2N=C(c2cccs2)C1,i,·,·,·,
CCn1c(COc2cccc(OC)c2)nnc1SCC(=O)Nc1cc(OC)ccc1OC,i,·,·,·,
COc1ccccc1C(=O)N=c1sc2c(C)ccc(OC)c2n1C,i,0.61,·,·,
Cc1cccc(C(=O)NCC(=O)OCC(=O)N(C)CC(=O)Nc2ccc(F)cc2)c1,i,0.8,·,·,
Cc1ccoc1C(=O)Nc1ccc2ccccc2c1,i,18.8*,i,i,CHO-K1 ctr=49.0*;KCNQ1 pot spec=-16.9;KCNQ2 pot confirm=75.0*;Kir21 spec=-17.7;KCNQ2 W236L MoA=i
CC12CCC(C(=O)Nc3cc(Cl)ccc3Cl)(C/C1=N\O)C2(C)C (stereo not given),i,·,·,·,
CC(C)(C)OC(=O)NCCc1nnc(SCc2ccccc2)o1,i,·,45.0%*,77.0%*,
Cc1ccc(S(=O)(=O)Nc2cccc3ncccc23)cc1,i,·,·,·,
COc1ccc2c(c1)OC13CCCCC1C2C(C(=O)c1ccccc1)C(=O)N3 (stereo not given),i,0.24,·,·,
COc1cc(/C=N/NC(=O)c2cc[n+]([O-])cc2)ccc1O,i,·,·,·,
O=C(CSc1nc(N2CCCCC2)nc(N2CCCCC2)n1)c1ccccc1,i,31.8*,i,i,CHO-K1 ctr=-6.0;KCNQ1 pot spec=38.4*;KCNQ2 pot confirm=19.8*;Kir21 spec=-28.4;KCNQ2 W236L MoA=i
COc1cccc(NC(=O)CSc2nc3ccccc3c(=O)n2CCCC(=O)NCC2CCCO2)c1 (stereo not given),i,0.41,·,·,
O=C(CSc1nc2ccccc2s1)Nc1cc(S(=O)(=O)N2CCOCC2)ccc1O,i,0.72,·,·,
CCOC(=O)Cn1c(=N)n(Cc2ccccc2)c2ccccc21,i,1.5,·,·,
COc1cccc(/C(=N/O)C2CC2c2ccc(Cl)cc2)c1 (stereo not given),i,6.66*,i,i,CHO-K1 ctr=33.0*;KCNQ1 pot spec=-3.9;KCNQ2 pot confirm=8.1*;Kir21 spec=-33.3;KCNQ2 W236L MoA=i
O=c1c2cc(Br)ccc2nc(-c2ccccc2)n1O,i,7.79*,i,425.5%*,CHO-K1 ctr=-16.4;KCNQ1 pot spec=-15.5;KCNQ2 pot confirm=49.5*;Kir21 spec=-8.8;KCNQ2 W236L MoA=i
Oc1c(Cl)cc(Cl)cc1/C=N/Nc1ncc(Br)cn1,i,·,·,·,
COc1ccc(-c2nc(N3CCCCCC3)sc2C(=O)c2ccccc2)cc1,i,·,·,·,
Cc1occc1-c1nnc(SCC(=O)c2ccc(F)cc2)n1Cc1ccco1,i,·,·,·,
CCOC(=O)COc1nc2c(c(-c3ccco3)c1C#N)CCc1ccccc1-2,i,10.3*,i,i,CHO-K1 ctr=48.2*;KCNQ1 pot spec=84.0*;KCNQ2 pot confirm=-11.0;Kir21 spec=-27.9;KCNQ2 W236L MoA=i
Cn1ccnc1SCC(=O)c1ccc2ccccc2c1,i,·,·,·,
O=C(O)c1cccc(-n2nnnc2SCc2ccccn2)c1,i,·,·,·,
C=C[C@@]1(C)CC(=O)[C@]2(O)[C@@]3(C)[C@@H](O)CCC(C)(C)[C@@H]3[C@H](O)[C@H](OC(C)=O)[C@@]2(C)O1,i,8.88*,i,i,CHO-K1 ctr=-13.3;KCNQ1 pot spec=-26.4;KCNQ2 pot confirm=7.1*;Kir21 spec=-37.0;KCNQ2 W236L MoA=2.3%*
COc1ccccc1OCC(=O)N1CCCC(Nc2ccc(C)c(C)c2)C1 (stereo not given),i,·,·,·,
CN(CC(=O)NCCc1ccc(F)cc1)Cc1cccc(Cl)c1,i,·,45.0%*,i,
CCCCCc1ccc(CC(=O)Nn2c(C)nc3ccccc3c2=O)cc1,i,15.1*,i,i,CHO-K1 ctr=10.3*;KCNQ1 pot spec=-7.7;KCNQ2 pot confirm=93.1*;Kir21 spec=-40.0;KCNQ2 W236L MoA=i
